Source: PubChem (National Center for Advancing Translational Sciences (NCATS))
A selection: hits, their analogues and other compounds. The true share with any hit is near 15%.
ELG1 repair inh: inhibitors of ELG1-dependent DNA repair in HEK293T cells | HEK293T ELG1-luciferase reporter, luminescence, 16 h; DNA damage induced by 5-fluorouridine | Potency, µM (highest dose often 46.1 µM), inactives show at the highest dose activity change, negative = inhibition, actives largely listed as inhibitors | 2.3% of 330,000 active; further: nearly all actives have a fitted effect of over 55% in size
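Quantitative HTS, concentration-response format. 2,000 cells/well co-treated with 5-fluorouridine and compound, 16 hr in 5% CO2 at 37 °C; ONE-Glo luminescence read after 30 min.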
TDP1 cell noCPT: qHTS for Inhibitors of human tyrosyl-DNA phosphodiesterase 1 (TDP1): qHTS in cells in absence of CPT; 15% of 420,000 active; Potency, µM (highest dose often 46.2 µM), for the others: top-dose activity change, negative = growth inhibition, actives largely listed as inhibitors; DT40 Tdp1-/- hTDP1 cells, no CPT, ATP luminescence, 48 h; AID 686978, 2013; further: nearly all actives have a fitted effect of over 55% in size
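Chicken DT40 Tdp1-/- cells complemented with human TDP1, screened without camptothecin (DMSO vehicle only), 400 cells/well. Compounds pin-transferred, cells incubated at 37 °C for at least 48 hr. Growth read as ATP-dependent luminescence (CellTiter-Glo, 30 min at RT).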
DT40 TDP1 CPT: DT40-hTDP1 cell growth loss with CPT. chicken DT40 Tdp1-/-;hTDP1 cells + 20 nM CPT, ATP luminescence, 48 h. Potency, µM (titrated, usually from 46.2 µM), for inactives: at the highest dose activity change, negative = growth inhibition, most hits filed as inhibitors. 12% of 420,000 active. AID 686979; further: nearly all actives have a fitted effect of over 55% in size
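Chicken DT40 Tdp1-/- cells complemented with human TDP1, 400 cells/well, exposed to compounds plus 20 nM camptothecin for at least 48 h at 37 C; viability read as ATP content by CellTiter-Glo luminescence.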
ALOX12 inh: inhibitors of human 12S-lipoxygenase ALOX12; 1.1% of 580,000 active; Potency, µM (titrated, usually from 108 µM), without a hit: top-dose activity change, negative = inhibition, actives largely listed as inhibitors; P18054; purified 12hLO, xylenol orange hydroperoxide absorbance
Target sequence (P18054 whole entry, looked up): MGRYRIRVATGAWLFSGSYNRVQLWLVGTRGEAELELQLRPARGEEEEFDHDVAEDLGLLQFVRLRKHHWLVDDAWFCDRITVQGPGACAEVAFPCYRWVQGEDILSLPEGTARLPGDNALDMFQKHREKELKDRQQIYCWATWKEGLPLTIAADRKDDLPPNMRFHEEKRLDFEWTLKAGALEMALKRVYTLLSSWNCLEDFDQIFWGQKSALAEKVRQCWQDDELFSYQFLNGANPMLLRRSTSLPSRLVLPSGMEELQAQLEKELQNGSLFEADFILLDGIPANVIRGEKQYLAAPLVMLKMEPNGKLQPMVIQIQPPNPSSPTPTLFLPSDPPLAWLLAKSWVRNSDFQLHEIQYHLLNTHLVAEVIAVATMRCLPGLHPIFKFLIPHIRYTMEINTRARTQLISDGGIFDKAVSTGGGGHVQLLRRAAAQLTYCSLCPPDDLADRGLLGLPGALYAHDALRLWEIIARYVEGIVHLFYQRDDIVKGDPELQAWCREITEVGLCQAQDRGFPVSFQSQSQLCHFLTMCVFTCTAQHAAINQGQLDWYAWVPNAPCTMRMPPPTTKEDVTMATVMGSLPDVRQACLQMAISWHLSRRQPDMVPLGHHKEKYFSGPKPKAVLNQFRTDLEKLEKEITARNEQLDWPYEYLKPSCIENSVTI
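Purified human 12hLO at 150 nM in 25 mM Hepes, 0.01% Triton X-100, pH 7.0, preincubated 15 min at room temperature with compound. Reaction started with 40 uM arachidonic acid, 30 min at room temperature. Hydroperoxide measured by Fe-xylenol orange, 573/405 nm absorbance ratio.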
VP16 counter: Gal4-VP16 reporter inhibition counter-screen; Drosophila S2 Gal4-VP16 UAS-luciferase, luminescence, 20 h; Potency, µM (titrated, usually from 53.6 µM), for inactives: top-dose activity, negative = inhibition, most hits filed as inhibitors; 3.5% of 310,000 active; AID 2546;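 further: Gal4-VP16 expression switched on by copper sulfate through the metallothionein promoter; nearly all actives have a fitted effect of over 50% in size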
RORgamma inh: ROR gamma (mouse) transcription inhibition | Drosophila S2 Gal4-RORgamma UAS-luciferase reporter, 20 h | AID 2551 | Potency, µM (highest dose often 53.6 µM), without a hit: top-dose activity change, negative = inhibition, actives largely listed as inhibitors | P51450 | 5.4% of 310,000 active; further: nearly all actives have a fitted effect of over 60% in size
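Drosophila S2 cells stably expressing Gal4-DBD/mouse RORγ fusion under metallothionein promoter plus UAS-luciferase; compound 1 h, then 700 uM CuSO4 induction for 20 h at ambient temperature; inhibition read as reduced luminescence.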
* hit, by the source's call; ? = inconclusive; · = no result given; [ ] = another dose, or the depositor's remark. The call rests on the fitted dose curve; in most records, active means well fitted curve in the direction sought with a large enough effect; inconclusive means small, poorly fitted or top-dose-only effect, or another doubt; inactive means no such curve, though single readings can be large; an effect the other way counts as inactive or inconclusive. On the % scale 0 is the no-effect control and ±100 the full control effect; potency means the concentration at half of the fitted maximal effect.

SMILES	ELG1 repair inh	TDP1 cell noCPT	DT40 TDP1 CPT	ALOX12 inh	VP16 counter	RORgamma inh
Cc1cc2nc(CCN3CCOCC3)n(S(=O)(=O)c3ccc(C(C)(C)C)cc3)c2cc1C	21µM*	?	18µM*	-2%	1%	12%
Cc1cc(NC(=O)COC(=O)c2cc3ccccc3s2)no1	·	·	·	-1%	·	·
O=C(Nc1ccc(Br)cn1)c1cccc2ccccc12	·	2.1µM*	2.1µM*	0%	·	·
O=C(N[C@H]1CCN2C(=O)N(c3ccc(F)c(Cl)c3)C(=O)[C@@H]2C1)c1ccncc1	·	·	·	9%[176 µM]	·	·
CC1Cc2cc(/C=C(\C#N)c3nc4ccccc4s3)ccc2O1 (configuration not stated)	·	·	·	6%	·	·
Cc1ccc(Cn2cc(S(=O)(=O)c3ccc(C)cc3)c(=O)c3cc(F)c(N4CCCC4)cc32)cc1	·	?	?	8%	·	·
CCOc1ccccc1CNC(=O)C1CCCN(c2ncnc3onc(-c4ccc(F)cc4)c23)C1 (configuration not stated)	·	21µM*	?	-22%	·	·
COC(=O)c1sccc1NC(=S)Nc1cccc(F)c1	-2%	0%	13%	8%	?	18µM*
Cc1ccc2[nH]c(C(=O)NCCc3ccccc3)cc2c1	·	·	·	-4%	·	·
CC1=C(C(=O)N2CCN(c3ccccc3)CC2)C2(CCCCC2)OC1=O	·	-27%	-24%	0%	·	·
O=C(OCC(=O)N1CCN(C(=O)c2ccco2)CC1)c1cn(-c2ccccc2)nc1-c1ccccc1	?	?	?	12%	1%	15%
CCCCN(C)C(=O)c1ccc(Nc2nc(C(N)Cc3ccccc3)cs2)nc1 (configuration not stated)	·	15µM*	23µM*	26%	·	·
CC1=C(C(=O)Nc2cccc(C(=O)NC3CCCCC3C)c2)SCCO1 (configuration not stated)	?	?	16µM*	-5%	-9%	16%
O=C(NCCCN1CCCC1=O)c1cc(-c2ccc3c(c2)OCO3)nc2ccccc12	-28%	?	16µM*	?	-10%	1%
O=C(c1ccc(-c2ccc([N+](=O)[O-])cc2)o1)N1CCCCC1	?	-19%	?	?	16µM*	?
Clc1ccc(N=Cc2ccc3ccccc3c2)cc1Cl	·	·	·	31%	·	·
Cc1c(C)c2ccc(OC(C)C(=O)NCCc3ccc(S(N)(=O)=O)cc3)cc2oc1=O (configuration not stated)	·	·	·	-1%	·	·
Cn1cccc1C(=O)N1CCn2c(nnc2[C@@H]2C[C@@H](O)CN2Cc2ccccc2)C1	·	·	·	27%	·	·
Cc1ccc(C(=O)CSc2nnc3ccc4ccccc4n23)cc1	·	16µM*	?	-24%	·	·
c1ccc(CCNc2ccnc3cc4ccccc4cc23)cc1	?	7.3µM*	5.8µM*	?	?	?
C[C@@H](C(=O)NCc1ccccn1)[C@H]1C[C@]1(C)[C@H](NC(=O)OCc1ccccc1)c1ccccc1	?	16µM*	23µM*	7%	-15%	24%
Cc1ccnc2c1ccc1c(C)ccnc12	2.3µM*	2.6µM*	0.92µM*	·	·	·
Nc1nc(N)c2nc(-c3cccc(O)c3)c(-c3cccc(O)c3)nc2n1	·	·	·	-15%[57.4 µM]	·	·
CC(C)(C)c1nc(SCC(=O)Nc2nc3c(s2)CCCC3)c2ccccc2n1	3%	12µM*	15µM*	-6%	4%	-32%
O=C(Nc1ccc(Cl)cc1)Nc1cccc2nsnc12	?	29µM*	?	138%	?	92%
SMILES	ELG1 repair inh	TDP1 cell noCPT	DT40 TDP1 CPT	ALOX12 inh	VP16 counter	RORgamma inh
Cc1ccc(-c2nnc(SCC(=O)N/N=C/c3ccc(C)s3)n2-c2ccccc2)cc1	23µM*	18µM*	?	7%	?	?
CC(C)C(=O)N1CCC2(CC1)OCC(C(=O)NCc1ccc3c(c1)OCO3)N2C(=O)c1ccccc1 (configuration not stated)	·	·	·	22%	·	·
O=[N+]([O-])c1ccc(Nc2nc(N/N=C/c3cccc(F)c3)nc(N3CCCC3)n2)cc1	4.6µM*	8.2µM*	6.5µM*	?	-30%	?
CN(C(=O)c1ccoc1)c1ccccc1I	·	·	·	·	-17%	-2%
Clc1ccccc1-c1nnc2sc(-c3ccc4c(c3)OCO4)nn12	0%	?	16µM*	?	·	-28%[0.365 µM]
CC1CC1CNC(=O)c1nccnc1N (configuration not stated)	·	·	·	-16%	·	·
CC(CN(C)Cc1nc(Cc2cccc(C(F)(F)F)c2)no1)CN1CCCC1 (configuration not stated)	4%	23µM*	21µM*	-2%	-8%	18%
Cc1ccc(C2=CC(c3ccc(Cl)cc3)n3nc(-c4ccc(C)cc4)nc3N2)cc1 (configuration not stated)	·	?	33µM*	?	·	·
O=S1(=O)C[C@H](N2CCN(Cc3ccc4c(c3)OCO4)CC2)[C@@H](S(=O)(=O)c2ccccc2)C1	·	·	·	-12%	·	·
COc1ccccc1Nc1c(-c2ccc(O)cc2)nc2ncccn12	·	·	·	-12%	·	·
COc1ccccc1C(=O)N1CCN(c2oc(-c3ccccc3OC)nc2C#N)CC1	·	·	·	-19%	·	·
CCOC(=O)C1=C(C)NC2=C(C(=O)C(C(=O)OCC)C(c3ccc(OC)cc3)C2)C1c1ccccn1 (configuration not stated)	-7%	2%	-26%	0%	-2%	5%
O=C(NN=c1c(=O)c2ccccc2c1=O)c1ccccc1	-16%	18µM*	18µM*	5%	?	-40%
CCOC(=O)c1cccc(NC(=O)N2CC=C(c3c[nH]c4ccccc34)CC2)c1	·	21µM*	?	-23%	·	·
Cc1cccc(C)c1N1C(=O)CC(N(O)c2ccccc2)C1=O (configuration not stated)	0%	-26%	-16%	-24%	-1%	11µM*
Cn1c2ccc(F)cc2c2nnc(SCCN3CCOCC3)nc21	?	-16%	1%	?	-10%	11%
CCC(C)NC(=O)N1CC(n2cc(C(=O)NCc3ccncc3)nn2)C1 (configuration not stated)	·	·	·	20%	·	·
CCn1nccc1C(=O)N1CCC2(CC1)N=C(c1ccc(C)cc1)NO2	·	·	·	56%	·	·
CCN(CC)c1ccc(/C=C/C(=O)c2ccc(Br)cc2)cc1	10%	?	16µM*	13%	-7%	?
O=C(NCc1nc2ccccc2[nH]1)C1CCCCC1	6%	-22%	6%	7%	-8%	9%
COc1cccc(-n2c(=O)c3c(C)c(C(=O)N(C)C)sc3n(Cc3ccc(F)cc3Cl)c2=O)c1	·	18µM*	?	-24%	·	·
c1ccc(C2c3[nH]c4ccccc4c3CCN2Cc2cccn2-c2ccccn2)nc1 (configuration not stated)	-8%	?	?	4%	0%	0%
